# Measured values published in the OligoGym collection.
# Tests used:
# Experiment in all cases: pooled miR-30 sensor sort-seq; sequence = guide strand
# Conditions in all cases: shRNA
# [1] = target: PKD2L1
# [2] = target: PKLR
# [3] = target: PKIG
# [4] = target: PITPNM3
# [5] = target: PKIA
# [6] = target: PLEKHJ1
# [7] = target: PLEKHN1
# [8] = target: PLEKHA8
# [9] = target: PLEKHB1
# Note: reference of the scale not given here.
sequence,measurement,setting,value
TACTTGAATATCTTGATCCAGG,sensor-assay potency score (higher = more potent),[1],-0.611
TAGTAGAAGATGAAGACGCAGA,sensor-assay potency score (higher = more potent),[1],-0.533
TAGATGACAGTTATAGTCTCAG,sensor-assay potency score (higher = more potent),[2],-0.0862
TTCATCTTCAGGCTTCTTGGGT,sensor-assay potency score (higher = more potent),[1],-0.0602
TTACAGTGTCTTGAAAGTGTAC,sensor-assay potency score (higher = more potent),[3],-0.626
TTGAATATCTTGATCCAGGCGA,sensor-assay potency score (higher = more potent),[1],0.38
TAGTAATAAGCACTGGAGCTTG,sensor-assay potency score (higher = more potent),[1],-0.791
TAGACAGAGATGTCCTTCGTGG,sensor-assay potency score (higher = more potent),[4],-0.052
TAACATGATAATGAGCAGGTTC,sensor-assay potency score (higher = more potent),[5],0.186
TTGATCATCTCCTTGAGGCGCT,sensor-assay potency score (higher = more potent),[2],1.07
TTGCTGAGACGCTTGCTGCTGG,sensor-assay potency score (higher = more potent),[4],-0.433
TCTTGTTGATATCAAGACCTGC,sensor-assay potency score (higher = more potent),[5],-0.396
TTTAACATGATAATGAGCAGGT,sensor-assay potency score (higher = more potent),[5],0.937
TTTGTTCTGTAGAACTTCGTTG,sensor-assay potency score (higher = more potent),[5],0.16
TGGGGCGCTTCCCTCCACCTGT,sensor-assay potency score (higher = more potent),[3],-1.57
TTGTTGAAGCTGATGTACTTGA,sensor-assay potency score (higher = more potent),[1],-0.253
TAGGTGTCACTTATCCTGGTGG,sensor-assay potency score (higher = more potent),[3],-0.436
TTCAAAGATCTCTGAATCCTGA,sensor-assay potency score (higher = more potent),[1],0.0945
TTCAAGGCTAATTCATTGCTGT,sensor-assay potency score (higher = more potent),[5],0.0225
TCAGGGACCGCATTCCGACGGC,sensor-assay potency score (higher = more potent),[3],-0.897
TTCGTTCCTGTAGAAGATGAGG,sensor-assay potency score (higher = more potent),[6],-0.827
TTGAACACACTCAGGAATGGCT,sensor-assay potency score (higher = more potent),[7],-0.516
TATCTACAGAATGAACTTGAAT,sensor-assay potency score (higher = more potent),[8],-1.22
TTTCCAACAAGATCCATCTTAA,sensor-assay potency score (higher = more potent),[8],-0.407
TATGCCGAACTGTTCCAGGGGG,sensor-assay potency score (higher = more potent),[6],-0.541
TTGAAGTGGATGAGCACACGGT,sensor-assay potency score (higher = more potent),[9],-0.311
TTTGAACAGAACAAGCACCCTG,sensor-assay potency score (higher = more potent),[6],0.823
TAGGGCTGTCTGGATATCCTTC,sensor-assay potency score (higher = more potent),[8],-0.391
TCATCCTTGGTCTCCGCACAGA,sensor-assay potency score (higher = more potent),[9],-1.23
ATGAACTCGTAGCTGGCCCGAC,sensor-assay potency score (higher = more potent),[6],-0.947
